Results: PubChem BioAssay
Active and inactive are the calls of the source.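 How the source made its calls, unless noted: active means visually confirmed hit in the image check and inhibition above 20%; inconclusive means visually confirmed hit but inhibition not above 20%; inactive means no visual hit in the image check.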

Tests used:
[1] = inhibitors of TNFa-induced NFkB p65 translocation, primary screen, imaging, HUVEC, MLSMR starter and 10KST1 sets (AID 438;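 active means inhibition above 20% together with a positive visual image hit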;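 further: compound added about 3h40 before a 20 min TNFalpha stimulation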;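 on inhibition: signal is the nuclear over cytoplasmic p65 intensity ratio per well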); conditions: HUVEC TNFa-induced p65 nuclear translocation; cell count: measured here: nuclei count (cytotoxicity indicator), at 2.08 µM; inhibition: at 2 µM, stronger effect = higher value, 0% TNFa-plus-vehicle, 100% no-TNFa wells
[2] = reduction of polyQ htt aggregates in cells – imaging, exon1htt(103Q)mCFP cells, high-content imaging, primary screen (AID 483;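 active means visual image review flags a hit and inhibition of aggregation exceeds 20%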;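 further: compound exposure lasted 3 days before fixation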;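 on nuclei count: percent of the per-plate median nuclei count of sample wells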); conditions: exon1htt(103Q)mCFP cell line, aggregate imaging, at 2 µM; inhibition of aggregation: stronger effect = higher value; nuclei count: measured here: cell count, toxicity
[3] = endothelial E-selectin expression blockers – imaging, HUVEC, immunofluorescence, MLSMR starter and 10KST1 sets, primary screen (AID 487); conditions: HUVEC TNFalpha-induced E-selectin immunofluorescence imaging, at 2 µM; inhibition: stronger effect = higher value; nuclei count: measured here: cell number, toxicity;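 on inhibition: signal is fraction of cell area covered by stained E-selectin grains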;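 on nuclei count: 100% = median nuclei count of all wells on the same plate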
[4] = molecular target: Voltage-gated potassium channel subunit beta-2 (Rattus norvegicus) (UniProt P62483); test: inhibitors of rat Kvbeta2 reductase activity – biochemical, NADPH fluorescence, primary screen (AID 622;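 active means fluorescence slope higher than the sample average by over 3 SD, cut at about -0.22 in these data, passing the limit was not always enough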;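 further: slope of raw intensity against log time taken from 70 to 1610 s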); conditions: recombinant KvBeta, 4-cyanobenzaldehyde reduction, at 10 µM, stronger effect = higher value
Voltage-gated potassium channel subunit beta-2 (Rattus norvegicus), sequence (P62483 whole entry, looked up): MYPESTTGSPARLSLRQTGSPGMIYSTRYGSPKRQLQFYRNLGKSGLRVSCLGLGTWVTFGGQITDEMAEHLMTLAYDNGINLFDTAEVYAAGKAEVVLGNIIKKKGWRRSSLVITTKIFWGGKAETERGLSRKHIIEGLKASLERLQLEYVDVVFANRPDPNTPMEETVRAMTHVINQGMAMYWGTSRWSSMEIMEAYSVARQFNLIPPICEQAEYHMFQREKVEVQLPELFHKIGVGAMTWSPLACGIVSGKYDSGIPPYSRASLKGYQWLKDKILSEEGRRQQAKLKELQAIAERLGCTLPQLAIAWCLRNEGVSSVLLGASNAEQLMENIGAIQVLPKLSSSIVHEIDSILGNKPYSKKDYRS

[5] = molecular target: Voltage-gated potassium channel subunit beta-2 (Rattus norvegicus) (UniProt P62483); test: enhancers of rat Kvbeta2 NADPH turnover – biochemical, NADPH fluorescence, primary screen (AID 623;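 active means NADPH fluorescence slope more negative than the mean of all samples by about 3 SD, 99.7% confidence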;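 further: fluorescence intensity change per second fitted from 20 to 320 s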); conditions: Recombinant KvBeta, NADPH fluorescence decrease slope, 10 min; at 10 µM; stronger effect = lower value
[6] = molecular target: Alpha-2C adrenergic receptor (Homo sapiens) (UniProt P18825); test: compounds altering alpha2C-coupled GIRK flux – cell-based, HEK293 alpha2C/GIRK1/2, thallium flux, primary screen (AID 624;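 active means fluorescence slope after compound addition differing from the mean of all screened samples at 99.7% confidence, in either direction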;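 further: slope of fluorescence ratio to pre-addition baseline per second over 15 to 24 s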); conditions: thallium flux BTC fluorescence, at 10 µM, actives lie on both sides
Alpha-2C adrenergic receptor (Homo sapiens), sequence (P18825 whole entry, looked up): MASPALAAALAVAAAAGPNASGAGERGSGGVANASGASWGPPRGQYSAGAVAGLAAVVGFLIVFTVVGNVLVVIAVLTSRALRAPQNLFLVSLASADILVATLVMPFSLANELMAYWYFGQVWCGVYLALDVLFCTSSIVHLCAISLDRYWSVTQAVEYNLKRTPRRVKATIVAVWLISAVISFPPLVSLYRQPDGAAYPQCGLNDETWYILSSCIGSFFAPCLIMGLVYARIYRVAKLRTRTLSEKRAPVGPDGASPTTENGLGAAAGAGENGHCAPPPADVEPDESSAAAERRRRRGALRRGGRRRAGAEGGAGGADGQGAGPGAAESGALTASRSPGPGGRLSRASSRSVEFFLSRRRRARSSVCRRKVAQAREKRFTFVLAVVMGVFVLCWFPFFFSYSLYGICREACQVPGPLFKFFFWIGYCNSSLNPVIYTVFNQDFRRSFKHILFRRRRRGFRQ

[7] = blockers of RIG-like receptor reporter activation – cell-based, Sendai virus stimulus, luciferase, 10K MLSCN set, TLR/RLR signaling modifier project, primary screen (AID 602276;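 active means inhibition at or above 50% at 10 µM; inactive means inhibition below 50%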;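 further: firefly luciferase from ISG56 promoter only with Renilla not read in this screen; 0% = Sendai virus plus DMSO and 100% = medium plus DMSO without virus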); conditions: HEK293 RL24 IRF3 luciferase reporter, at 10 µM, stronger effect = higher value
[8] = TLR3 IRF3 reporter activation blockers – cell-based, poly I:C stimulus, luciferase, 10K MLSCN set, primary screen (AID 602277;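 active means inhibition of the reporter signal at or above 50%; inactive means inhibition below 50%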); conditions: HEK293-TLR3 RL24 IRF3 luciferase reporter, at 10 µM, stronger effect = higher value

Compound | cell count [1] | inhibition [1] | inhibition of aggregation [2] | nuclei count [2] | inhibition [3] | nuclei count [3] | fluorescence slope [4] | NADPH fluorescence slope [5] | slope [6] | inhibition [7] | inhibition [8]
Cc1[nH]nc(N=CC2=C(O)CC(C)(C)CC2=O)c1-c1ccccc1 | 551 | -8.6% (inactive) | -3.5% (inactive) | 85.2% | 15.4% (inactive) | 95.3% | -0.344 (inactive) | -2.3e-05 (inactive) | 0.00489 (inactive) | -16.8% (inactive) | 13.8% (inactive)
CC(C)OC(=O)c1ccc(OC(=O)c2cccnc2)cc1 | 424 | 3.3% (inactive) | -5.5% (inactive) | 107% | 12.1% (inactive) | 104% | -0.429 (inactive) | -6.3e-05 (inactive) | 0.00544 (inactive) | -2.15% (inactive) | -5.2% (inactive)
CCc1c(C)n([O-])c2c([n+]1=O)CCC2 | 369 | 2.8% (inactive) | -1.6% (inactive) | 106% | 3.1% (inactive) | 111% | -0.51 (inactive) | -1.5e-05 (inactive) | 0.00618 (inactive) | -11.4% (inactive) | 7.02% (inactive)
Cc1ccc2[nH]c(=O)c3cc(C(=O)NCCN4CCN(C)CC4)sc3c2c1 | 526 | -0.5% (inactive) | 2.4% (inactive) | 60% | -14.1% (inactive) | 116% | -0.229 (active) | -4.2e-06 (inactive) | 0.00573 (inactive) | 10.4% (inactive) | 90.4% (active)
Cc1cccc(-c2nnn(CC/C(N)=N/O)n2)c1 | 321 | -4.8% (inactive) | -1.8% (inactive) | 84.2% | 25.6% (inactive) | 90.5% | -0.496 (inactive) | -2.1e-05 (inactive) | 0.00549 (inactive) | 2.73% (inactive) | -10.7% (inactive)
O=C(NCc1cccnc1)c1ccccn1 | 354 | -11% (inactive) | -7.8% (inactive) | 113% | -18.1% (inactive) | 108% | -0.466 (inactive) | -4.5e-06 (inactive) | 0.00661 (inactive) | 3.99% (inactive) | -3.56% (inactive)
COc1ccc(N2CCN(C(=O)C(C)(C)Oc3ccc(Cl)cc3)CC2)cc1 | 651 | 5.8% (inactive) | 4.4% (inactive) | 96.2% | 0% (inactive) | 111% | -0.564 (inactive) | -4.3e-05 (inactive) | 0.00674 (inactive) | 2.83% (inactive) | 28.4% (inactive)
CCCC(=O)Nc1ccccc1-c1nnn(CC(=O)Nc2ccc(OCC)cc2)n1 | 369 | 3% (inactive) | -6.8% (inactive) | 97.4% | -7.5% (inactive) | 94.3% | -0.444 (inactive) | -0.000123 (inactive) | 0.00619 (inactive) | 12.2% (inactive) | 9.95% (inactive)
COc1ccc(OCC(=O)N2CCN(C(=O)Cc3ccccc3)CC2)cc1 | 616 | -22.3% (inactive) | -1.4% (inactive) | 106% | -14.3% (inactive) | 101% | -0.517 (inactive) | -4.7e-05 (inactive) | 0.00449 (inactive) | -10.1% (inactive) | -7.66% (inactive)
COc1ccc2[nH]c(=O)c(CN(C(=O)c3cccnc3)c3ccccc3OC)cc2c1 | 466 | -3.3% (inactive) | -3% (inactive) | 114% | -19.8% (inactive) | 113% | -0.449 (inactive) | 1.5e-05 (inactive) | 0.00765 (inactive) | 12.5% (inactive) | 22.6% (inactive)
CCOC(=O)Nc1c(O)ccc2oc(C)c(-c3ccccc3)c12 | 271 | -6.4% (inactive) | -22% (inactive) | 104% | -63.2% (inactive) | 106% | -0.5 (inactive) | -0.000121 (inactive) | 0.0037 (inactive) | 18.3% (inactive) | 28.6% (inactive)
O=C(NCC12CC3CC(C1)CC(CNC(=O)N1CCCC1)(C3)C2)N1CCCC1 | 633 | 2.2% (inactive) | 3.3% (inactive) | 92.2% | -37.7% (inactive) | 112% | -0.463 (inactive) | -6e-05 (inactive) | 0.00588 (inactive) | 19.1% (inactive) | 22.9% (inactive)
CCn1cc(C(=O)NCCCOC)c(=O)c2cc(S(=O)(=O)N(C)C3CCCCC3)ccc21 | 559 | -15.1% (inactive) | 18.2% (inactive) | 74.5% | -38.4% (inactive) | 100% | -0.678 (inactive) | 5.7e-06 (inactive) | 0.00665 (inactive) | 6.58% (inactive) | 28.2% (inactive)
COC(=O)Nc1ccccc1C(=O)N1CCCCC1 | 403 | 9.9% (inactive) | 4% (inactive) | 120% | -25.5% (inactive) | 112% | -0.597 (inactive) | -8.5e-07 (inactive) | 0.00473 (inactive) | 6.49% (inactive) | 13.9% (inactive)
Cc1cnc(C(=O)OCC(=O)Nc2ccc(Oc3ccccc3)cc2)cn1 | 566 | -16.3% (inactive) | -29.2% (inactive) | 107% | -1.5% (inactive) | 122% | -0.367 (inactive) | -8.3e-06 (inactive) | 0.00457 (inactive) | -29.5% (inactive) | -39.7% (inactive)
COCCNC(=O)C(c1ccncc1)N(C(=O)Cn1nnc2ccccc21)c1ccc(OC)cc1 (stereo not drawn) | 679 | 8.2% (inactive) | -3.2% (inactive) | 100% | 8.4% (inactive) | 99.8% | -0.481 (inactive) | -4.3e-05 (inactive) | 0.00706 (inactive) | -0.74% (inactive) | 25.1% (inactive)
CC(Sc1nc(-c2ccccc2)cc(C(F)(F)F)n1)C(=O)N1CCCC1 (stereo not drawn) | 698 | -1.1% (inactive) | -38.4% (inactive) | 118% | -83% (inactive) | 133% | -0.506 (inactive) | 3.3e-05 (inactive) | 0.00611 (inactive) | 5.88% (inactive) | 16.9% (inactive)
CC1=C(C(=O)NCc2ccco2)C2(CCC(C)CC2)OC1=O (stereo not drawn) | 438 | 7.7% (inactive) | 22.4% (inactive) | 62.3% | -20.5% (inactive) | 106% | -0.513 (inactive) | -2.5e-05 (inactive) | 0.00707 (inactive) | 23% (inactive) | 23.3% (inactive)
COc1cc2c(cc1OC)C(c1ccc(C)o1)CC(=O)N2 (stereo not drawn) | 748 | 0% (inactive) | -33.4% (inactive) | 112% | -48.1% (inactive) | 122% | -0.574 (inactive) | -3e-05 (inactive) | 0.00589 (inactive) | 11.9% (inactive) | 30.4% (inactive)
COc1cc2c(C)nc(C)c(C#N)c2cc1OC | 709 | -23.3% (inactive) | -17.8% (inactive) | 85.6% | -12.4% (inactive) | 124% | -0.481 (inactive) | -4.4e-05 (inactive) | 0.00598 (inactive) | 2.98% (inactive) | 2.54% (inactive)
Cn1c(=O)c(C(=O)Nc2cccnc2)c(O)c2ccccc21 | 632 | 5.5% (inactive) | 0.5% (inactive) | 128% | -74% (inactive) | 112% | -0.479 (inactive) | -4.8e-05 (inactive) | 0.0062 (inactive) | -29.2% (inactive) | -42.3% (inactive)
CC1CCCc2sc3nc(NCc4ccco4)n4ncnc4c3c21 (stereo not drawn) | 335 | 7.7% (inactive) | 8.4% (inactive) | 17.7% | 5.2% (inactive) | 112% | -0.514 (inactive) | -9.2e-06 (inactive) | 0.00555 (inactive) | 2.57% (inactive) | -0.465% (inactive)
Cc1ccc(N(CC(=O)NCC2CCCO2)S(C)(=O)=O)cc1Cl (stereo not drawn) | 478 | -4.5% (inactive) | 0.2% (inactive) | 114% | -59.9% (inactive) | 121% | -0.292 (inactive) | -1.4e-05 (inactive) | 0.00598 (inactive) | 23.8% (inactive) | 12.4% (inactive)
C=CCn1c(CC#N)nnc1N1CCOCC1 | 481 | 0.7% (inactive) | -15% (inactive) | 116% | -92% (inactive) | 118% | -0.487 (inactive) | 2.7e-05 (inactive) | 0.00619 (inactive) | 6.66% (inactive) | 13.3% (inactive)
O=C(CSc1nc(O)c(Cc2ccccc2)c(=O)[nH]1)Nc1ccccc1 | 366 | 5.3% (inactive) | 0.2% (inactive) | 95.2% | 5.2% (inactive) | 115% | -0.44 (inactive) | -3e-05 (inactive) | 0.00311 (inactive) | 3.29% (inactive) | 24.3% (inactive)
CC1CC(NC(=O)c2cnc3n(c2=O)CCS3)CC(C)(C)C1 (stereo not drawn) | 626 | -2.3% (inactive) | -23.1% (inactive) | 113% | -37.1% (inactive) | 112% | -0.56 (inactive) | -4.4e-05 (inactive) | 0.00953 (inactive) | 16.9% (inactive) | 38.3% (inactive)
O=C(c1ccco1)N(Cc1cc2ccccc2[nH]c1=O)C1CCCCC1 | 312 | 4.8% (inactive) | -13.6% (inactive) | 114% | -42.1% (inactive) | 115% | -0.617 (inactive) | 2e-05 (inactive) | 0.00525 (inactive) | -3.39% (inactive) | 6.38% (inactive)
O=C(CSc1nnc(-c2c[nH]c3ccccc23)o1)N(Cc1ccccc1)c1ccc(F)cc1 | 295 | -6.1% (inactive) | 1% (inactive) | 95.3% | -20.3% (inactive) | 119% | -0.6 (inactive) | -2.1e-05 (inactive) | 0.00713 (inactive) | -15.4% (inactive) | -35.1% (inactive)
